Hit rate of the full screen: of about 10,000 compounds, about 25 (0.2%) were called active.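 The calls were made as follows: active = compound among top-ranked inhibitors of TNF-induced VCAM-1 adhesion protein staining, with the hit upheld by image or statistical review; inactive = the rest, including hits rejected on review.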 For the sample, actives were picked, then their nearest neighbours and some compounds at random.

Our source for the inhibition values is PubChem BioAssay AID454 (Sanford-Burnham Center for Chemical Genomics, 2006).

The assay can be described thus: suppression of endothelial VCAM-1 upregulation – cell-based, plate reader, pooled HUVEC, TNFa stimulus (AID 454). As to conditions: HUVEC TNFa-induced VCAM-1 surface immunofluorescence; hits give high values,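 compound tested at 5 µM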.
By inhibition is commonly meant the percentage by which the read-out fell short of the control. In the case of `O=C(CN1C(=O)CN=C(c2ccccc2)c2ccccc21)NCc1ccco1`, the inhibition result is “inactive”.

For the compound `O=C(Cn1cc(C(=O)c2ccccc2)c2ccccc21)NCc1ccco1`, the inhibition entry is “inactive”.

For `Cc1cccc(C2=NCC(=O)N(CC(=O)NCc3ccco3)c3sc4c(c32)CCCC4)c1`, the inhibition was 78.7% (active).

Regarding `CCOc1ccc(C2SCC(=O)Nc3c2c(=O)[nH]n3C2CCCCCC2)cc1` (stereo not given), the inhibition entry was “inactive”.

As for `COc1ccc(CCn2c(O)c(C=NCc3cccnc3)c(=O)[nH]c2=O)cc1OC`, the inhibition result is “inactive”.
